# Results: PubChem BioAssay AID1981 (Southern Research Specialized Biocontainment Screening …, 2009)
# Among all 2,200 compounds or so, about 480 (22%) were called active. How the calls were made is not given here. Only a sample is shown. Results with a measured potency or affinity are listed apart.
# Experiment: S. Typhimurium GFP fluorescence dose response in modified counterscreen for PhoP regulon inhibitor project (AID 1981)
# Settings: 4 h; series mostly up to 150 µM
row,Compound,outcome
1,CCOC(=O)C(/C=C(\C#N)C(=O)OCC)=C(/N)N1CCN(c2c(C)cccc2C)CC1,inactive
2,O=C(CCN1CCc2ccccc2C(c2ccccc2)C1)c1ccc2c(c1)OCCO2 (stereo unspecified),inactive
3,CCCC(=O)c1c[nH]c(C(=O)NCCCN2CCOCC2)c1,inactive
4,O=C(c1ccc(CSc2nc3ccncc3[nH]2)cc1)N1CCN(c2cccc(Cl)c2)CC1,inactive
5,O=S(=O)(c1ccc(F)c2ccccc12)N1CCCCC1,inactive
6,COc1ccc(-c2[nH]ncc2/C=C(\C#N)C(=O)NC2CC2)cc1,inactive
7,COC(=O)C1=C(C)N(C)C(=O)/C1=C\c1ccco1,inactive
8,COC(=O)c1ccc(NC(=S)NCCc2cccc(C)c2)cc1,inactive
9,COc1ccc(S(=O)(=O)n2nc(OC(=O)c3ccccc3Br)cc2N)cc1,inactive
10,CN(C(=O)C1CCOC1)c1nnc(-c2ccccn2)s1 (stereo unspecified),inactive
11,O=C1NC(c2ccc3c(c2)OCO3)Oc2ccccc21 (stereo unspecified),inactive
12,CCn1nnc(-c2ccccc2NS(=O)(=O)c2ccc(S(=O)(=O)N3CCCCCC3)cc2)n1,inactive
13,CC(C)CCNC(=S)Nc1ccc([N+](=O)[O-])cc1,inactive
14,Cc1cc(C(=O)N/N=C/c2ccc[nH]2)no1,inactive
15,O=C(NC1CCN(C(=O)N2c3ccccc3Sc3ccccc32)CC1)c1ccco1,inactive
16,Cc1cc(CNC(=O)Nc2ccc3c(c2)OCO3)nn1C,inactive
17,O=C(COc1ccc2ccccc2c1)N1CCN(CC2CC3C=CC2C3)CC1 (stereo unspecified),inactive
18,COCC(=O)N(Cc1ccco1)c1nnc(C2CCOC2)s1 (stereo unspecified),inactive
19,CCCc1nn(C)c2c1C(c1cccnc1)C(C#N)=C(N)O2 (stereo unspecified),inactive
20,CCOC(=O)C1(S(=O)(=O)c2ccccc2)CCN(Cc2ccc(Cl)cc2)CC1,inactive
21,O=C(CN1C(=O)c2ccccc2C1=O)N1CCN(c2ccccn2)CC1,inactive
22,Cc1ccc(/C=C/c2nnc(-c3ccc(C)cc3)o2)cc1,inactive
23,COc1ccc(OCCn2cc(/C=N/NC(=O)c3ccncc3)c3ccccc32)cc1,inactive
24,CC(=O)n1cc(/C=N/NC(=O)c2sc(C)nc2C)c2ccccc21,inactive

row,Compound,outcome
1,COc1ccc(C2CC(c3ccccc3)=NN2c2ccc(/C=N/NC(=O)c3ccncc3)cc2)cc1 (stereo unspecified),inactive
2,COc1ccc2ccccc2c1/C=N/NC(=O)c1sc(N)c(C#N)c1C,inactive
3,COc1ccc2c(c1)CC1(CN2C)C(=O)NC(=O)N(c2ccc(F)cc2)C1=O (stereo unspecified),inactive
4,O=C1Nc2ccc(F)cc2C12SCCS2,inactive
5,Cc1cc2ncn(CC(O)COc3cccc(C(=O)O)c3)c2cc1C (stereo unspecified),inactive
6,COc1cc([N+](=O)[O-])ccc1NC(=O)CN(C)C,inactive
7,COc1cc([N+](=O)[O-])cc(/C=N/NC(=O)c2cccnc2)c1O,inactive
8,C#CC(C)(CC)NC(=O)c1cc(OC)c(OC)c(OC)c1 (stereo unspecified),inactive
9,CC(C)(C)c1cc2cccnc2n1Cc1cccc(Cl)c1,inactive
10,COc1ccc(Cl)cc1C(=O)Nc1ccc(NC(=O)c2ccco2)cc1,inactive
11,O=C(O)CCc1nn2c3ccccc3n(CC(=O)c3ccccc3)c2nc1=O,inactive
12,Nc1c(-c2ccccc2)cnn1-c1cccc([N+](=O)[O-])c1,inactive
13,Nc1ncncc1-c1ccc(Cl)cc1,inactive
14,CCOC(=O)C1CCCN(C(=O)Cc2ccc(Cl)cc2)C1 (stereo unspecified),inactive
15,CC1=CC(C)C2(CO)COC(c3ccccc3O)C1C2C (stereo unspecified),inactive
16,CNc1nc(-c2ccccn2)nnc1-c1ccccc1,inactive
17,Nc1nc(Nc2ccc(Cl)cc2)n[nH]1,inactive
18,Cc1ccc2c(CN3CCC(C)CC3)cc(=O)oc2c1,inactive
19,Cc1[nH]c2ccccc2c1C1=NNC(=Nc2ccc(F)cc2)SC1,inactive
20,CCN1/C(=C/C(C)=C/c2sc3ccccc3[n+]2CC)Sc2ccccc21,inactive
21,COc1ccc(C(=O)COc2nc(C)cc(C)c2C#N)cc1,inactive
22,Cc1cc(-c2csc(NC(=O)c3ccc(S(=O)(=O)N(C)C)cc3)n2)c(C)n1-c1ccccc1,inactive
23,CC1(C)CC(=O)c2c(nc3ccccc3c2N)C1,inactive
24,Cc1nn(-c2ccc(Cl)cc2)c2[nH]c(=O)c(CNCc3ccc4c(c3)OCO4)cc12,inactive

row,Compound,outcome
1,CC(O)c1ccc(OCCN(C)c2ccccn2)cc1 (stereo unspecified),inactive
2,Cc1cc(C)n(-c2ccc(C(=O)Nc3nc4ccccc4s3)cc2)n1,inactive
3,CC(=O)c1c(N2CCN(C(=O)C3CCCO3)CC2)nc(=S)n(-c2ccccc2)c1C (stereo unspecified),inactive
4,O=S(=O)(Cc1ccccc1Cl)N1CCN(Cc2ccc3c(c2)OCO3)CC1,inactive
5,Cc1ccc(-n2c(C)cc(C3=NNC(=NC4CC4)SC3)c2C)cc1C,inactive
6,Cc1nc2ccccc2c(=O)n1/N=C/c1ccc(N(C)C)cc1,inactive
7,c1ccc(Cc2nnc(-c3ccccc3)o2)cc1,inactive
8,NCCCCCc1nnc(SCc2ccc(Cl)c(Cl)c2)o1,inactive
9,O=C(c1ccc(-c2ccccc2)cc1)c1ccccc1C(=O)N1CCOCC1,inactive
10,COc1ccc(N2CCN(C(=O)C3CCCO3)CC2)cc1 (stereo unspecified),inactive
11,O=C(c1ccc(Cl)cc1Cl)C1(n2cncn2)Oc2ccccc2C1O (stereo unspecified),inactive
12,Cc1cccc(-n2ncc3c(NCc4ccc5c(c4)OCO5)ncnc32)c1,inactive
13,O=C1C2C3c4ccccc4C(c4ccccc43)C2C(=O)N1c1cccc2cccnc12 (stereo unspecified),inactive
14,Brc1ccc2cccnc2c1,inactive
15,Cc1ccc(C=Nc2ccccc2C(N)=O)cc1,inactive
16,CCOc1c(Br)cc(CNCc2cccs2)cc1OC,inactive
17,Clc1ccc(Cn2ncc3c(NCc4ccco4)ncnc32)c(Cl)c1,inactive
18,Cc1ccc(NC(=O)CCCSc2nc3ccccc3[nH]2)cc1,inactive
19,O=C(Nc1cccnc1)c1cc(F)cc(F)c1,inactive
20,Cc1cc(C)c2nc(NNC(=O)c3ccc(S(=O)(=O)N4CCCCC4)cc3)sc2c1,inactive
21,COC(=O)c1sccc1NC(=O)C1C2C=CC(O2)C1C(=O)O (stereo unspecified),inactive
22,Nc1ccc(C(=O)OCc2nc3ccccc3[nH]2)cc1,inactive
23,CCOc1ccc(/C=N/O)cc1,inactive
24,CCOc1ccc(CCNC(=O)c2cc3sc(Cl)cc3n2C)cc1OCC,inactive

row,Compound,outcome
1,CCN1CCN(C(=O)c2ccc(COc3ccc(Cl)cc3)o2)CC1,inactive
2,O=C(O)Cc1sc(Nc2ccc(Cl)cc2)nc1-c1cccs1,inactive
3,S=C(c1ccc2c(c1)OCO2)N1CCCC1,inactive
4,Cc1ccc(-c2n[nH]c(=S)n2/N=C/c2cc3c(cc2[N+](=O)[O-])OCO3)cc1,inactive
5,O=c1[nH]c(SCc2nc3ccccc3c(=O)n2-c2ccccc2C(F)(F)F)nc2ccccc12,inactive
6,CCC(OC(=O)C(NC(=O)c1ccccc1)c1ccccc1)C(=O)Nc1cc(C)on1 (stereo unspecified),inactive
7,S=c1[nH]nc(Cc2cccc3ccccc23)o1,inactive
8,Cc1ccc(S(=O)(=O)N2C(=O)CCC2C(=O)N2CCN(C)CC2)cc1 (stereo unspecified),inactive
9,CN(C)c1nc(N)nc(Cn2ccnc2)n1,inactive
10,CC(NCc1ccc(Cl)c(Cl)c1)C(O)c1ccccc1 (stereo unspecified),inactive
11,CCCc1cc(C(=O)Cc2ccc(C(=O)OCC)o2)c(O)cc1O,inactive
12,COc1ccc(C(=O)Nn2c(SCC(=O)N3CCC(C)CC3)nc3ccccc3c2=O)cc1,inactive
13,O=C(COc1ncnc2sccc12)N1CCN(S(=O)(=O)c2ccc(Cl)cc2)CC1,inactive
14,O=S(=O)(c1ccc2c(c1)OCCO2)N1CCN(c2cccc(Cl)c2)CC1,inactive
15,COc1ccc(N(C(=O)CCl)C(C(=O)NCCc2ccccc2)c2cccs2)cc1 (stereo unspecified),inactive
16,S=C(Nc1ccc2snnc2c1)N1CCN(c2ccccn2)CC1,inactive
17,CCn1c2ccccc2c2nnc(SCC(=O)Nc3ccc4c(c3)OCO4)nc21,inactive
18,CCCn1c(SCC(=O)c2c(C)[nH]c(C)c2C(=O)OCC)nc2ccccc21,inactive
19,COc1cc(CNc2ccc(CNc3ncn[nH]3)cc2)ccc1OCc1ccccc1,inactive
20,Clc1ccc(CNc2ccc(CNc3ncn[nH]3)cc2)cc1,inactive
21,CC(C)(C)c1n[nH]c(=S)n(/N=C/c2cccs2)c1=O,inactive
22,Cc1cccc(Nc2nnc(SCC(=O)NC3CCCc4ccccc43)s2)c1 (stereo unspecified),inactive
23,CCCCOc1ccc(S(=O)(=O)NNC(=O)C2Cc3c(ccc4ccccc34)O2)cc1 (stereo unspecified),inactive
24,Clc1ccc(SCCCCn2ccnc2)cc1,inactive

row,Compound,outcome
1,Cc1c(NS(=O)(=O)c2ccccc2)c(=O)n(-c2ccccc2)n1C,inactive
2,CN1CCN(Cc2nc3ccccc3c(=O)[nH]2)CC1,inactive
3,CC(O)CNc1cc(N)c([N+](=O)[O-])cc1[N+](=O)[O-] (stereo unspecified),inactive
4,O=P1(NC2CCCC2)COc2ccccc2OC1,inactive
5,c1ccc(Nc2nc3ccccc3[nH]2)nc1,inactive
6,c1ccc(Nc2ccnc(Nc3ccccc3)n2)cc1,inactive
7,O=C1CN(C(=O)COC(=O)CCC(=O)c2ccc3c(c2)OCCO3)c2ccccc2N1,inactive
8,CSC(=NS(=O)(=O)c1ccccc1)SC,inactive
9,O=C(c1ccccc1)C(CN1CCCC1)c1ccccc1 (stereo unspecified),inactive
10,NC1=NC(=Nc2ccc(Cl)cc2)c2ccccc21,inactive
11,C(=Nc1ccc(Nc2ccccc2)cc1)c1ccc2ccccc2c1,inactive
12,CCOC(=O)N1CCN(c2nc(C)c3c(n2)CCCC3=O)CC1,inactive
13,Cc1cc(=O)oc2cc(OCC(O)CN3CCc4ccccc4C3)ccc12 (stereo unspecified),inactive
14,CN1CCCC(OC(=O)c2ccc3c(c2)OCCO3)C1 (stereo unspecified),inactive
15,COc1nc(N(c2ccccc2)c2ccccc2)nc(-n2ccnc2)n1,inactive
16,COCCCNc1ccnc2c(Cl)cccc12,inactive
17,CN(CC(=O)NCc1cccc(F)c1)C(=O)c1ccco1,inactive
18,COC(=O)c1ccc(Sc2ccccc2NS(=O)(=O)c2ccc(C)cc2)nc1,inactive
19,O=C(c1ccco1)N1CCN(c2ncnc3c2[nH]c2ccccc23)CC1,inactive
20,COc1ccc(-c2cc(C(=O)Nc3ccc(S(=O)(=O)Nc4ncccn4)cc3)c3ccccc3n2)cc1,inactive
